# NOMO-1 viab – NOMO-1 AML cell viability reduction, primary screen, STK33 inhibitor project, CellTiter-Glo luminescence; NOMO-1 AML viability, 72 h; inhibition, % (test concentration not listed); 37,000 compounds, 7.5% hits; AID 2330, 2010; in the data active means inhibition above about 80%
# MITF inh – inhibitors of MITF, primary screen, MITF inhibitor project, cell-based, luminescence | TRPM1 promoter luciferase, 24 h | inhibition, % (concentration not given with the values) | 37,000 compounds, 0.28% hits | AID 2240, 2010; in the data active means inhibition above about 85%;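 further: human melanocyte line stably carrying TRPM1 promoter luciferase reporter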
# Hedgehog inh – Hedgehog pathway signaling inhibitors, primary screen, luminescence, Shh-LIGHT2 cells, Gli-luciferase; Shh-LIGHT2 Gli-luciferase reporter, 30 h; inhibition, % (test concentration not listed); 22,000 compounds, 2.1% hits;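 active means mean inhibition across valid replicates above about 65%, limit read from the data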;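 further: pathway switched on by Shh-conditioned medium diluted 1 in 25 in low serum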
# Numbers without * were called inactive; ? = inconclusive; nt = no result shown; ! = not confirmed by another sample. A selection: hits, their analogues and other compounds. The true share with any hit is near 8.1%.
SMILES,NOMO-1 viab,MITF inh,Hedgehog inh
COc1ccc(S(=O)(=O)Nc2ccc3c(c2)CC(=O)N([C@@H](C)CO)C[C@@H](C)[C@@H](CN(C)CC2CCCCC2)O3)cc1,101*,-2,20
CN1CCN(CCCN2c3ccccc3Sc3ccc(Cl)cc32)CC1,106*!,4,75*!
Cc1ccc(S(=O)(=O)Nc2cccc3cccnc23)c([N+](=O)[O-])c1,121*,52,nt
CC(=O)Nc1nc(C23CC4CC(CC(C4)C2)C3)cs1,4,-19,nt
O=C(c1cc2cc(Br)ccc2oc1=O)N1CCCc2ccccc21,5,0,-22
Cc1cc(O)c2c(c1)C(=O)c1cccc(O)c1C2=O,16,0,28
C[C@H](CO)N1C[C@H](C)[C@@H](CN(C)Cc2ccc(Oc3ccccc3)cc2)Oc2c(NC(=O)C3CCCCC3)cccc2C1=O,88*,48,47
COc1ccc(C(=O)Nc2sc3c(c2C(=O)NC2CCS(=O)(=O)C2)CCCC3)cc1OC (stereo not given),-3,7,nt
COC(=O)c1ccc(NC(=O)CN(c2ccc(Cl)cc2C)S(C)(=O)=O)cc1,5,-19,nt
Cc1cc(Cl)ccc1OCC(=O)Nc1ccccc1-c1nc2ccccc2s1,22,23,nt
Cc1sc2nc(SCC(=O)O)n(-c3ccc(Cl)c(Cl)c3)c(=O)c2c1C,27,6,nt
CCc1nc2c(cnn2-c2ccccc2)c(=O)n1CCc1ccccc1,113*,13,-13
O=c1oc(-c2ccccn2)nc2ccccc12,0,-1,4
COc1cccc2c1C(=O)c1ccc3c(c1C2=O)C(=O)CC(C)(O)C3 (stereo not given),93*,-14,-59
COc1ccc(NC(=O)Nc2ccc3c(c2)CC(=O)N([C@@H](C)CO)C[C@H](C)[C@H](CN(C)C(=O)Nc2ccc(C(F)(F)F)cc2)O3)cc1,20,1,40
O=C(NCCCN1CCCC1=O)c1cc(-c2ccncc2)nc2ccc(Br)cc12,16,-14,nt
COC(=O)c1c(NC(=O)CN(c2cc(C)ccc2C)S(C)(=O)=O)sc2c1CCCC2,15,-2,nt
CCC(C)C1NC(=O)C(CCC(=O)O)N(C)C(=O)C(C(C)C)N(C)C(=O)CNC(=O)C2CCCN2C(=O)C(Cc2ccccc2)NC(=O)C(C(C)CC)OC(=O)C(CCC(=O)O)N(C)C(=O)C(C(C)C)NC(=O)C2CCCCN2C1=O (stereo not given),110*,59,100*
Cc1cc(O)cc2c(=O)oc(CC(C)O)cc12 (stereo not given),39,21,-17
COc1ccc(OC)c(CN=c2c([N+](=O)[O-])nn(-c3ccc(Cl)cc3)n2O)c1,49,31,nt
O=C(NCCCN1CCCC1=O)c1cc(-c2cccnc2)nc2ccc(Br)cc12,9,-20,nt
C(=C\c1ccccc1)/CN1CCN(C(c2ccccc2)c2ccccc2)CC1,25,9,5
CC1CC(=O)c2c(ccc3c2C(=O)c2c(O[C@@H]4O[C@@H](C)[C@H](O)[C@@H](O)[C@H]4O)cccc2C3=O)C1 (stereo not given in full),26,10,3
COc1ccc(S(=O)(=O)NCCc2ccc(OC)c(OC)c2)cc1C,-17,-15,nt
Cc1sc(NC(=O)c2ccccc2)c(C(=O)NCc2cccnc2)c1C,4,-29,nt
SMILES,NOMO-1 viab,MITF inh,Hedgehog inh
C[C@H](CO)N1C[C@H](C)[C@H](CN(C)Cc2ccc(C(=O)O)cc2)Oc2c(NC(=O)NC3CCCCC3)cccc2C1=O,-14,-4,11
C[C@H]1CN([C@@H](C)CO)C(=O)Cc2cc(NC(=O)CCN3CCOCC3)ccc2O[C@H]1CN(C)Cc1ccc(C(=O)Nc2ccccc2N)cc1,132*,-12,nt
C[C@H](CO)N1C[C@H](C)[C@H](CN(C)S(=O)(=O)c2ccccc2)Oc2c(NC(=O)Nc3ccc(F)cc3)cccc2C1=O,27,9,71*
C=C(CO)C(=O)O[C@H]1CC(=C)[C@@H]2CC(=O)[C@H](C)[C@@H]2[C@H]2OC(=O)C(=C)[C@@H]21,107*,31,40
Cc1nn(CC(O)COc2ccc3c(c2)CCC3)c(C)c1Br (stereo not given),96*,-13,nt
CC1(C)c2ccccc2N2CC(=O)NC21/C=C/c1ccc(N2CCOCC2)cc1 (stereo not given),59,-5,-24
CSc1ccccc1NC(=O)CN(C1CCCCC1)S(=O)(=O)c1ccc(F)cc1,46,-5,nt
C[C@H]1CN([C@@H](C)CO)C(=O)c2cccc(NC(=O)c3nc4ccccc4s3)c2O[C@H]1CN(C)Cc1ccc(Cl)c(Cl)c1,96*,8,-25
Cc1ccccc1-c1nnc(SCC(=O)Nc2ccc(Oc3ccccc3)cc2)n1C,-11,23,nt
CCN(CC(=O)Nc1cccc(C(C)=O)c1)S(=O)(=O)c1ccc(F)cc1,-10,-12,nt
COc1ccccc1NC(=O)CNS(=O)(=O)c1ccc(C)cc1,-4,0,nt
CCN1C(=O)/C(=C2\SC(=S)N(c3cccc(Cl)c3)C2=O)c2ccccc21,?,6,14
C[C@@H]1CN([C@H](C)CO)C(=O)Cc2cc(NC(=O)Nc3ccc(C(F)(F)F)cc3)ccc2O[C@H]1CN(C)Cc1ccc2c(c1)OCO2,-13,-18,nt
COC(=O)c1ccccc1NC(=O)CSc1nc(-c2ccccc2)cc(=O)[nH]1,-3,4,nt
COc1ccc(NC(=O)Nc2ccc3c(c2)CC(=O)N([C@H](C)CO)C[C@@H](C)[C@@H](CN(C)Cc2ccc(Oc4ccccc4)cc2)O3)cc1,?,14,?
C[C@@H]1CCCCO[C@@H](CN(C)S(=O)(=O)c2cccs2)[C@@H](C)CN([C@H](C)CO)C(=O)c2cc(NC(=O)Nc3ccc(C(F)(F)F)cc3)ccc2O1,40,11,-9
C[C@H](CO)N1C[C@H](C)[C@H](CN(C)S(=O)(=O)c2cccs2)Oc2c(NC(=O)C3CC3)cccc2C1=O,-4,-6,85*
COc1ccc([N+](=O)[O-])cc1NC(=O)CS(=O)(=O)Cc1ccccc1,-17,-2,nt
Cc1ccc(NC(=O)CSc2nnc(-c3ccc([N+](=O)[O-])cc3)n2-c2ccccc2)cc1C,44,29,nt
Cc1ccc(OCC(=O)Nc2cccc(-c3nc4cc(Cl)ccc4o3)c2C)cc1C,15,-18,nt
COc1ccc(C=Nc2ccc(Br)cc2)cc1,11,-14,69*
Cc1noc(C)c1S(=O)(=O)Nc1ccc2c(c1)C(=O)N([C@H](C)CO)C[C@H](C)[C@H](CN(C)Cc1ccc(C(=O)Nc3ccccc3N)cc1)OCCCC[C@@H](C)O2,139*,-4,nt
CC1(C)CC(=O)C2=C(C1)Nc1ccccc1N(C(=S)NCc1ccco1)C2c1cccnc1 (stereo not given),19,-17,nt
CN(CC(=O)Nc1cc(Cl)ccc1O)S(=O)(=O)c1ccc(Cl)cc1,26,41,nt
C[C@@H]1CN([C@H](C)CO)C(=O)Cc2cc(NS(C)(=O)=O)ccc2O[C@@H]1CN(C)Cc1ccc(C(=O)Nc2ccccc2N)cc1,36,-13,nt
SMILES,NOMO-1 viab,MITF inh,Hedgehog inh
CCNC(=O)Oc1ccccc1,-16,-40,-16
CN1CCCC(CC2c3ccccc3Sc3ccccc32)C1 (stereo not given),50,-6,39
CCn1c(SCC(=O)Nc2ccccc2F)nnc1-c1ccc(Br)cc1,2,-2,nt
C[C@H](CO)N1C[C@H](C)[C@@H](CN(C)Cc2ccc(C(=O)O)cc2)Oc2c(NC(=O)Nc3ccccc3)cccc2C1=O,-28,-2,-20
Oc1c(C(Nc2ccccn2)c2c(F)cccc2Cl)cc(Cl)c2cccnc12 (stereo not given),108*,67,nt
C[C@@H]1CN([C@@H](C)CO)C(=O)Cc2cc(NC(=O)Nc3ccccc3)ccc2O[C@@H]1CN(C)S(=O)(=O)c1ccccc1,53,2,-10
Cc1ccc(OCC(=O)Nc2ccccc2C#N)cc1C,12,-75,nt
C[C@H]1CN([C@@H](C)CO)C(=O)c2cccc(NC(=O)Nc3ccc(F)cc3)c2O[C@H]1CN(C)S(=O)(=O)c1ccc(F)cc1,20,-6,83*
COc1ccc(NC(=O)c2ccco2)cc1NC(=O)COc1cc(C)c(Cl)c(C)c1,96*,35,nt
COc1ccc(OC)c(C2Nc3nc4ccccc4n3C(C)=C2C(=O)Nc2ccc(C)cc2C)c1 (stereo not given),85*,5,nt

# Bioassay records from PubChem.
